Laboratory results from PubChem BioAssay.
The source made the active and inactive calls.

Columns and labels:
[1] = binders of probe aFSTL3 on microarray, primary screen, stem cell growth factor project, biochemical, small-molecule microarray, fluorescence 635/667 (AID 1064); conditions: higher = more signal;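 also: measures binding of the biotinylated anti-FSTL3 antibody to printed compounds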
[2] = binders from COS7 lysate, DM2A8 probe, primary screen, torsin A project, cell lysate, small-molecule microarray, fluorescence 635/667 (AID 1065); conditions: higher = more signal, COS7 lysate expressing mutant human TOR1A
[3] = binders of probe aFGF2 on microarray, primary screen, stem cell growth factor project, biochemical, small-molecule microarray, fluorescence 635/667 (AID 1067); conditions: higher = more signal;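 also: measures binding of biotinylated aFGF2 protein to printed compounds on slides; z-score merges feature fluorescence and signal-to-noise across triplicate slides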
[4] = binders of probe aFGF10 on microarray, primary screen, stem cell growth factor project, biochemical, small-molecule microarray, fluorescence 635/667 (AID 1071); conditions: higher = more signal;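 also: score merges 667 nm spot intensity and signal to noise from triplicate slides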
[5] = target: Neurogenic locus notch homolog protein 2 (Homo sapiens) (UniProt Q04721); test: Notch2 binders on small-molecule microarrays, primary screen, biochemical, small-molecule microarray, 635 nm fluorescence, stem cell growth factors (AID 1073); conditions: Notch2 binding, higher = more signal
Neurogenic locus notch homolog protein 2 (Homo sapiens), sequence (Q04721 whole entry, looked up, canonical isoform): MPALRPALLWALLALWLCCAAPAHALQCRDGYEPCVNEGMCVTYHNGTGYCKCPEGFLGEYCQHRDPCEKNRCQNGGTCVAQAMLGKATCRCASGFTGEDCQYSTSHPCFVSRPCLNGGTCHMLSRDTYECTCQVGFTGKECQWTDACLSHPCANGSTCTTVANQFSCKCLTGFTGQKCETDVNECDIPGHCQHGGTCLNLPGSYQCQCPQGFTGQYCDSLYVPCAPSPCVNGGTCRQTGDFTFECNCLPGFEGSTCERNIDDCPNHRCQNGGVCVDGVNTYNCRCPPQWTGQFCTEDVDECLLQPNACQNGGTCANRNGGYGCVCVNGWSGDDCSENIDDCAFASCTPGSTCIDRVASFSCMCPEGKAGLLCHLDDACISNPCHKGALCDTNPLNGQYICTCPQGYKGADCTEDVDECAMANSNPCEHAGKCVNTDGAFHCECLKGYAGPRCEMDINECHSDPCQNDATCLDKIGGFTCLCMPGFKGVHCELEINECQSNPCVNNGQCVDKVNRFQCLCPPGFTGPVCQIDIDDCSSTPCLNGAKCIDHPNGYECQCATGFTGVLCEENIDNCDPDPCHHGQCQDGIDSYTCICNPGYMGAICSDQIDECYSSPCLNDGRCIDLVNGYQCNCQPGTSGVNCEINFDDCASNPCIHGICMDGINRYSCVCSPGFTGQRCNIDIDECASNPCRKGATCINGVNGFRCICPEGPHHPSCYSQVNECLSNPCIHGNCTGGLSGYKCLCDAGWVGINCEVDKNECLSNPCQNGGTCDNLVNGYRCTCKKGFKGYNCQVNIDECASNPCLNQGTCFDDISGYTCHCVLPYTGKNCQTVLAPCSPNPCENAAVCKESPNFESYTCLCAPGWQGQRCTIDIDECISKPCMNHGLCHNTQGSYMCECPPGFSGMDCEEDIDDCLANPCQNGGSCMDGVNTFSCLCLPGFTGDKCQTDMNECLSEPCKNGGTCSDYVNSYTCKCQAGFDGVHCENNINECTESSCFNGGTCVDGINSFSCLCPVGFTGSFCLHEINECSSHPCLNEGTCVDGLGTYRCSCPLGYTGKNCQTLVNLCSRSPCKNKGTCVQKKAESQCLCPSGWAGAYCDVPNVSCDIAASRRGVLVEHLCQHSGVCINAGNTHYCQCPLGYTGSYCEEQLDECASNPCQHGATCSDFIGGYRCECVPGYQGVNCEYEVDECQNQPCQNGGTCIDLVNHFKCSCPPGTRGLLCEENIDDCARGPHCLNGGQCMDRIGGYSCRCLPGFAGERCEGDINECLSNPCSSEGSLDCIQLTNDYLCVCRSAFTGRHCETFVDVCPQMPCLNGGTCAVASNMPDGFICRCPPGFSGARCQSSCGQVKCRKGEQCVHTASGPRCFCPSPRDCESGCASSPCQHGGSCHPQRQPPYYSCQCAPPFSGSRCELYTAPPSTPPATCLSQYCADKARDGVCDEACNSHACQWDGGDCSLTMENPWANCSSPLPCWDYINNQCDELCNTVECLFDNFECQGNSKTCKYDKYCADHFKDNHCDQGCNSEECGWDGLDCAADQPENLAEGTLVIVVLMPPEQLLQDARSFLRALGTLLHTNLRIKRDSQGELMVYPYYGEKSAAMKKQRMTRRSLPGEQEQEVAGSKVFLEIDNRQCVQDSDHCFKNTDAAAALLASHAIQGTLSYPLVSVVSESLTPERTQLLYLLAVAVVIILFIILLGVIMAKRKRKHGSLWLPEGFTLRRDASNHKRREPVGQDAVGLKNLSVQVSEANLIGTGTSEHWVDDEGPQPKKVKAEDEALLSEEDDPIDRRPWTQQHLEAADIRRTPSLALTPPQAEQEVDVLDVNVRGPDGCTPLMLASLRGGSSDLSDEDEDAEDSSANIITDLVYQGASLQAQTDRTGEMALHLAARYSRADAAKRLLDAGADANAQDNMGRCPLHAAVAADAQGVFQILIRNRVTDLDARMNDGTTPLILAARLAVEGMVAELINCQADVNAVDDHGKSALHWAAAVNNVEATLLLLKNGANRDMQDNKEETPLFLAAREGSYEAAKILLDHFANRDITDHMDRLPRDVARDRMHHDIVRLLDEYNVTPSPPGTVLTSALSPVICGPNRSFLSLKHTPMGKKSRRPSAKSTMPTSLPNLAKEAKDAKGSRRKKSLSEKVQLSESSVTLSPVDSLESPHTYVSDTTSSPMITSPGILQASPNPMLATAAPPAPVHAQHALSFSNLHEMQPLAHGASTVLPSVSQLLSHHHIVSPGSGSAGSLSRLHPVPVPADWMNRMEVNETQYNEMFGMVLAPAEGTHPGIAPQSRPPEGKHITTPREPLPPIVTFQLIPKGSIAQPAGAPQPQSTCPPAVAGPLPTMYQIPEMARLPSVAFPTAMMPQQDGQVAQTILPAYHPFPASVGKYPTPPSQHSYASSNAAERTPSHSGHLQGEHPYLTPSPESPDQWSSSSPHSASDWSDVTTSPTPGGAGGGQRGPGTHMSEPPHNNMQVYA

[6] = target: Pro-neuregulin-1, membrane-bound isoform (Homo sapiens) (UniProt Q02297); test: NRG1 binders on small-molecule microarrays, primary screen, psychiatric disease protein project, biochemical, small-molecule microarray, fluorescence 635/667 (AID 1075); conditions: NRG1 binding, 635 nm fluorescence, higher = more signal;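 also: score combines 667 nm spot fluorescence with signal to noise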
Pro-neuregulin-1, membrane-bound isoform (Homo sapiens), sequence (Q02297 whole entry, looked up, the tested form may be a part, canonical isoform): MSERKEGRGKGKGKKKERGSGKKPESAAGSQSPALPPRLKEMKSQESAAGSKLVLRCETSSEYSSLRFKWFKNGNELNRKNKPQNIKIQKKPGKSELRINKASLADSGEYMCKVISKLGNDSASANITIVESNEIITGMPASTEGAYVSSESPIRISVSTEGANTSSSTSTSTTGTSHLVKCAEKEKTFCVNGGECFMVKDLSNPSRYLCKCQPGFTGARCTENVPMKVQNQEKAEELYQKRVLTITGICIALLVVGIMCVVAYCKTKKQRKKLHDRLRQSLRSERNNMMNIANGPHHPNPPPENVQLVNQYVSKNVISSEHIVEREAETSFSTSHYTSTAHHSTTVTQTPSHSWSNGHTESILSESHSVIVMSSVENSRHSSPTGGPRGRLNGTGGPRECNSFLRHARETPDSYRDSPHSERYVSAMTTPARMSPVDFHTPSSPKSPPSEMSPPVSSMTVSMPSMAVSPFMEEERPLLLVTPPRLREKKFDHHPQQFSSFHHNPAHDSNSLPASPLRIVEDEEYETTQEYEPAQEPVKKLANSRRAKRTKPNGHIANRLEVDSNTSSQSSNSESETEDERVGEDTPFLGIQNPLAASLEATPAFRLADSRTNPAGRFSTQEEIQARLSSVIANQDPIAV

[7] = test system: Neuregulin-1 EGF-like domain; test: binders of neuregulin-1 EGF-like domain, primary screen, biochemical, small-molecule microarray, 635 nm fluorescence (AID 1081); conditions: small-molecule microarray binding, higher = more signal;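 also: binding of the protein to compounds printed on small-molecule microarray slides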
[8] = FRG1 promoter luciferase signal modulators, primary screen, FRG1 inhibition for FSHD, cell-based, C2C12 myotubes, firefly/Renilla luciferase, luminescence (AID 1084); conditions: higher = more signal, called active from +8 up or from −8 down
[9] = binders of probe aFST on microarray, primary screen, stem cell growth factor project, biochemical, small-molecule microarray, fluorescence 635/667 (AID 1086); conditions: higher = more signal;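 also: score merges 667 nm fluorescence with signal-to-noise of each printed compound spot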
[10] = binders of probe aHhip on microarray, primary screen, stem cell growth factor project, biochemical, small-molecule microarray, fluorescence 635/667 (AID 1087); conditions: higher = more signal;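 also: score merges spot fluorescence at 667nm with spot signal to noise ratio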

SMILES | composite z-score [1] | composite z-score [2] | composite z-score [3] | composite z-score [4] | composite z-score [5] | composite z-score [6] | composite z-score [7] | z-score [8] | composite z-score [9] | composite z-score [10]
COCCOC(=O)N1C(=O)[C@@]2(c3cc(C#CCC(C(=O)OC)C(=O)OC)ccc31)[C@H](c1ccccc1OCCO)N1[C@H](c3ccccc3)[C@H](c3ccccc3)OC(=O)[C@H]1[C@@H]2C(=O)N1CCN(c2ncccn2)CC1 | -0.266 | 0.273 | 0.137 | 0.432 | 0.986 | 1.32 | 1.2 | -0.796 (inactive) | 0.74 | 0.03
C=CCC(OC(C)=O)[C@@H]1[C@@H](N(Cc2cc3ccccc3o2)C(=O)c2cccc3ccccc23)c2cc(OCCCO)ccc2N1C(=O)c1ccc(-c2ccccc2)cc1 (stereo not given in full) | 0.118 | -0.203 | -0.108 | 0.0904 | 0.0918 | 0.142 | -0.164 | -0.408 (inactive) | 0.101 | -0.137
CC(C)N1C(=O)c2ccccc2[C@](C)(C(=O)NCCN2CCOCC2)[C@@H]1c1ccc(CO)cc1 | 0.755 | 0.779 | -0.104 | -1.08 | -0.879 | 1.76 | 0.728 | 0.185 (inactive) | -0.527 | -0.306
CN1C=C(C(=O)OCCS(C)(=O)=O)C(C(=O)OCCS(C)(=O)=O)=CC(c2ccc(CO)cc2)=CC1C1CC1 (stereo not given) | -0.0965 | 0.528 | -0.0824 | 0.0351 | -0.0701 | 1 | 1.27 | 0.849 (inactive) | -0.0993 | -0.0994
CCCCCN1CC=CC23O[C@@H]4C=CCCOC(=O)C4[C@H]2C(=O)N(CCCCCO)[C@@H]3C1=O (stereo not given in full) | 0.262 | 1.2 | -0.195 | -0.168 | -0.814 | 0.927 | 1.55 | -0.666 (inactive) | -0.432 | -0.45
CN(C)C(=O)[C@@]1(CCS(=O)(=O)c2ccccc2)COC(c2ccc(OCCCO)cc2)=N1 | 0.578 | -0.149 | 0.127 | 0.568 | 0.331 | 1.8 | 1.36 | -2.05 (inactive) | 0.47 | -0.141
CCS[C@H]1[C@@H](C(=O)O)[C@H](c2ccc(C)cc2)N(S(=O)(=O)c2ccc(C)cc2)[C@@H]1CC | -0.21 | -0.0564 | 0.0288 | 1.1 | 1.36 | 1.84 | 1.36 | -3.15 (inactive) | 1.56 | 0.201
C=CCN1C(=O)[C@@]2(CC=C)N=C(c3ccc(OCCCO)cc3)O[C@H]2c2ccccc21 | 0.529 | 0.194 | 0.0606 | -0.0534 | 1.38 | 1.3 | 1.37 | -2.47 (inactive) | 0.835 | -0.318
